Set-up in all cases: species or system human, MV4-11 + K-562 + COLO205 + SK-N-BE2 + OVCAR-8
For one test, the system named is ERBB3. Particulars: read-out: apparent Kd, n = 1.
For the next test, the system named is T1, T10.
T1 construct: gene NAT10
To be noted: read-out: apparent Kd; compound concentrations:100 nM and 1000 nM (sheet 'Samples'); n = 1.

The next test deals with EGFR. Particulars: read-out: apparent Kd, n = 1.
The subject of a further test is EPHA1. Particulars: read-out: apparent Kd; compound concentrations: 100 nM and 1000 nM (sheet 'Samples'), CATDS: 0.101565778514596; n = 1.
Another test has as its system EPHA2. Particulars: read-out: apparent Kd; compound concentrations: 100 nM and 1000 nM (sheet 'Samples'), CATDS: 6.7925989209778895E-2; n = 1.
For another test, the system named is EPHA4. To be noted: read-out: apparent Kd; compound concentrations: 100 nM and 1000 nM (sheet 'Samples'), CATDS: 7.2128070641764394E-2; n = 1.
The subject of a further test is EPHA5. Particulars: read-out: apparent Kd; compound concentrations: 100 nM and 1000 nM (sheet 'Samples'), CATDS: 6.7106289127757499E-2; n = 1.
Another test has as its system EPHA7. To be noted: read-out: apparent Kd; compound concentrations: 100 nM and 1000 nM (sheet 'Samples'), CATDS: 5.7157289588894301E-2; n = 1.
In the next test the test system is EPHB2. To be noted: read-out: apparent Kd; compound concentrations: 100 nM and 1000 nM (sheet 'Samples'), CATDS: 6.4850076698592204E-2; n = 1.
For a further test, the system named is EPHB4. Particulars: read-out: apparent Kd; compound concentrations: 100 nM and 1000 nM (sheet 'Samples'), CATDS: 0.111344717085302; n = 1.
The next test deals with FLT4. Particulars: read-out: apparent Kd; compound concentrations: 100 nM and 1000 nM (sheet 'Samples'), CATDS: 5.9092612801250499E-2; n = 1.
For another test, the system named is MAPK14. Particulars: read-out: apparent Kd; compound concentrations: 100 nM and 1000 nM (sheet 'Samples'), CATDS: 5.8794914903048702E-2; n = 1.
In a further test the test system is MAPKAPK2. To be noted: read-out: apparent Kd; compound concentrations: 100 nM and 1000 nM (sheet 'Samples'), CATDS: 6.3284106262713205E-2; n = 1.
The test system of another test is NNT. To be noted: read-out: apparent Kd; compound concentrations: 100 nM and 1000 nM (sheet 'Samples'), CATDS: 5.7006998713096203E-2; n = 1.
In the next test the test system is RET. Particulars: read-out: apparent Kd; compound concentrations: 100 nM and 1000 nM (sheet 'Samples'), CATDS: 0.20598352545457299; n = 1.
Another test concerns MAP2K5. To be noted: read-out: apparent Kd; compound concentrations:100 nM and 1000 nM (sheet 'Samples'); n = 1.
In the next test the test system is RIPK2. To be noted: read-out: apparent Kd; compound concentrations:100 nM and 1000 nM (sheet 'Samples'); n = 1.
The test system of another test is FLT3. To be noted: read-out: apparent Kd; compound concentrations: 100 nM and 1000 nM (sheet 'Samples'), CATDS: 1; n = 1.
The test system of a further test is GSK3A. To be noted: read-out: apparent Kd; compound concentrations:100 nM and 1000 nM (sheet 'Samples'); n = 1.
Another test relates to GRK6. Particulars: read-out: apparent Kd; compound concentrations:100 nM and 1000 nM (sheet 'Samples'); n = 1.
The next test deals with JAK2. Particulars: read-out: apparent Kd; compound concentrations:100 nM and 1000 nM (sheet 'Samples'); n = 1.
The test system of another test is MAPK10. Particulars: read-out: apparent Kd; compound concentrations:100 nM and 1000 nM (sheet 'Samples'); n = 1.
The next test has as its system MAPK9. Particulars: read-out: apparent Kd; compound concentrations:100 nM and 1000 nM (sheet 'Samples'); n = 1.
A further test has as its system NLK. Particulars: read-out: apparent Kd; compound concentrations:100 nM and 1000 nM (sheet 'Samples'); n = 1.
The next test deals with GARS. To be noted: read-out: apparent Kd; compound concentrations: 100 nM and 1000 nM (sheet 'Samples'), CATDS: 0.112943260502492; n = 1.
The subject of the next test is MAP3K6. To be noted: read-out: apparent Kd; compound concentrations: 100 nM and 1000 nM (sheet 'Samples'), CATDS: 0.103040219928506; n = 1.
The next test has as its system MTOR. Particulars: read-out: apparent Kd; compound concentrations: 100 nM and 1000 nM (sheet 'Samples'), CATDS: 0.20477857042049299; n = 1.
A further test has as its system PIK3C2A. To be noted: read-out: apparent Kd; compound concentrations: 100 nM and 1000 nM (sheet 'Samples'), CATDS: 0.109461657335159; n = 1.
The subject of the next test is PIK3CA. Particulars: read-out: apparent Kd; compound concentrations: 100 nM and 1000 nM (sheet 'Samples'), CATDS: 0.41958784794042803; n = 1.
The test system of another test is PRKDC. Particulars: read-out: apparent Kd; compound concentrations: 100 nM and 1000 nM (sheet 'Samples'), CATDS: 0.14221616768717599; n = 1.
In the next test the test system is RAB14. Particulars: read-out: apparent Kd; compound concentrations: 100 nM and 1000 nM (sheet 'Samples'), CATDS: 0.14270902117051201; n = 1.
The mark [1] stands for this setting: compound concentrations:100 nM and 1000 nM (sheet 'Samples').

The structures appear in SMILES notation. Read-outs that look alike come from different tables or passages of the source.

Results on 8 compounds are retold here after paper PMC11062922 (Nature Chemical Biology, 2023).

Regarding `C[C@@H]1CC[C@@H](C(=O)Nc2ccccc2)CN1c1cc(-c2ccc3c(N)n[nH]c3c2)nc(N)n1` [GSK2286062A], the potency estimated from few doses with ERBB3 (setting [1]) is 1.76 µM; with T10 it was 1.12 µM.

Turning to `COc1cc2ncnc(Nc3cccc(Cl)c3F)c2cc1O[C@H]1CC[C@H]([C@@H]2NCCNC2=O)CC1` [BI00133844], the potency estimated from few doses in the test with EGFR (compound concentrations: 100 nM and 1000 nM (sheet 'Samples'), CATDS: 0.60963151876595101) was 0.0154 µM; in the test on EPHA1, 0.403 µM; with EPHA2 it was 1.06 µM; in the test with EPHA4, 0.898 µM; in the test on EPHA5, 1.09 µM; in the test on EPHA7, 1.8 µM. Also, the potency estimated from few doses in the test on EPHB2 is 1.2 µM; in the test with EPHB4, 0.332 µM; with FLT4 it was 1.6 µM; in the test with MAPK14 it was 1.63 µM; in the test on MAPKAPK2 it was 1.29 µM; in the test on NNT it was 1.81 µM. Moreover, the potency estimated from few doses in the test with RET is 0.099 µM.

For `Cl.Nc1c(C(=O)c2ccc(CCCN3CCOCC3)cc2)cnn1-c1ccc(F)cc1` [RO1153427-001], the potency estimated from few doses in the test with ERBB3 (compound concentrations: 100 nM and 1000 nM (sheet 'Samples'), CATDS: 1) was 1.82 µM.

For the compound `Cl.O=C(O[C@H]1CN[C@H](C#Cc2cc3ncnc(Nc4ccc5c(cnn5Cc5ccccc5)c4)c3s2)C1)N1CCOCC1` [GSK200398A_KCGS], the potency estimated from few doses in the test with EGFR (setting [1]) is 0.0267 µM; in the test with MAP2K5, 2.2 µM; with RIPK2, 0.936 µM.

In the case of `Cl.NS(=O)(=O)c1cccc(Nc2cc(-c3ccc(F)cc3)n[nH]2)c1` [GW824645A_PKIS2], the potency estimated from few doses with FLT3 is 0.342 µM.

Consider `O=C(Nc1n[nH]c2nc(-c3cccs3)c(Br)cc12)C1CC1` [SB-735297], for which the potency estimated from few doses in the test with GSK3A was 1.29 µM.

`Cn1c(=O)c(Oc2ccc(F)cc2F)cc2cnc(NC3CCOCC3)nc21` [RO3304806-000]: the potency estimated from few doses with GRK6 is 1.35 µM; in the test on JAK2 it was 0.603 µM; in the test with MAPK10, 1 µM; in the test with MAPK9 it was 1.78 µM; in the test on NLK, 1.62 µM.

In the case of `Nc1ncnc2c1ncn2-c1cccc2ccccc12` [SKF-97184], the potency estimated from few doses was 1.67 µM in the test on GARS; 2.27 µM with MAP3K6; 0.419 µM in the test on MTOR; 1.84 µM in the test on PIK3C2A; 0.132 µM in the test with PIK3CA; 0.896 µM in the test on PRKDC. Further, the potency estimated from few doses in the test on RAB14 was 0.889 µM.
